Bioassay records (PubChem)
Shown are actives, neighbours in structure and some others; about 0.8% of the full set was active somewhere.
GRP78 ERSR act – induces the endoplasmic reticulum stress response in human glioma cells. AID 602332. U87-MG GRP78 promoter luciferase reporter, 16 h. Potency, µM, inactives show top-dose activation, actives largely listed as activators. 0.02% of 420,000 active; also: potency is read from the fitted curve at half-maximal effect; series mostly up to about 76 µM; % of control where 0% means no effect; nearly all actives have a fitted effect of over 35% in size
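Stably transfected U87-MG human glioma cells carrying a GRP78-based luminescent sensor were seeded at 1000 cells/well, pin-dosed with compounds and incubated 16 h. Luciferase reagent was then added, and end-point luminescence was read after 10 min at room temperature.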
TRPML1 inh – inhibitors of human TRPML1 channel | Q9GZU1 | TRPML1-inducible cells, Ca2+ dye fluorescence, FDSS; active compounds read low; inhibition of EC80 agonist-evoked calcium signal | activity change, negative = inhibition, % (no concentration beside the values) | 0.02% of 390,000 active; in the data active = activity change below about -50%; inconclusive = between about -30% and that limit;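 also: stimulus is agonist 54-4 at its EC80 concentration; % is scaled to controls: 0 for no effect and ±100 for the full control effect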
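Calcium fluorescence in TRPML1-DL cells induced overnight with Tet: a 110 s read after compound pin addition, then a 110 s antagonist read after challenge with 54-4 at 4 uM final (EC80).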
TRPML1 agonist – human mucolipin-1 channel agonism | Q9GZU1 | TRPML1-expressing cells, Ca2+ dye fluorescence, FDSS | activation, % (concentration not given with the values) | 0.12% of 410,000 active; in the data active = activation above about 50%; inconclusive = mostly about 30% to 49%; also: 0% is about no effect
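In this qHTS format, compounds were pin-transferred onto Ca8-dye-loaded TRPML1-DL cells induced with Tet overnight, and intracellular Ca2+ fluorescence was recorded kinetically for 110 s after a 10 s baseline. A subsequent 4uM final 54-4 (EC80) addition followed by a second 110 s read served as the antagonist phase.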
TRHR enhancer-1 – allosterically enhances the human TRH receptor. P34981. 0.66% of 360,000 active. enhancement, % at 2 µM. TRHR cells, fluo-8 calcium fluorescence, EC20 TRH enhancement; in the data active = enhancement above about 30%; also: 0% is about no effect
Target sequence (P34981 whole entry, looked up): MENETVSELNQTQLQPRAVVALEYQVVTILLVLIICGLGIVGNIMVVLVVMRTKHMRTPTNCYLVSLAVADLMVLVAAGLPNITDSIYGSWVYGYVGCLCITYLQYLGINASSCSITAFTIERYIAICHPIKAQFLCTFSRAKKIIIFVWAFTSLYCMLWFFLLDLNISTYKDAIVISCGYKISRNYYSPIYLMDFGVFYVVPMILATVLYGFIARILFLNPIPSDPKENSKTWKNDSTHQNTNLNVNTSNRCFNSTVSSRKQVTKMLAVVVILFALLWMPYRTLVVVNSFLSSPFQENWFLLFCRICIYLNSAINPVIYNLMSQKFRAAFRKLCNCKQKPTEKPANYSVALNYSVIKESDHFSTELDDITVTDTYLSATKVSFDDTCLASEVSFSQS
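Enhancer read-out: after compound pinning and an initial kinetic agonist-mode read, an EC20 of TRH (10 nM final) was injected and fluo-8 calcium signal (Ex 480/Em 530) followed at 1 s/cycle for 100 cycles in TRHR-expressing cells.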
TRHR agonist-1 – activates the human TRH receptor | AID 493084 | 0.18% of 360,000 active | TRHR cells, calcium flux fluo-8, FDSS agonist mode | activation, % at 2 µM; in the data active = activation above about 30%; also: 0% is about no effect
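In this calcium-flux screen, cells bearing human TRHR are dye-loaded with fluo-8, baselined for 10 cycles, then exposed to library compounds; positive kinetic calcium responses during the agonist phase mark hits, with TRH as control.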
TRHR enhancer-2 – confirmation of human TRH receptor allosteric enhancers; shares compounds with TRHR enhancer-1; TRH receptor cell assay, enhancer confirmation qHTS; activity change, negative = inhibition, % at 46.1 µM; 970 tested, under 10 active;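 also: compound effect scored on response to added TRH at EC20 of 10 nM; 0% is about no effect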
TRHR agonist-2 – human TRH receptor agonism confirmation. shares compounds with TRHR enhancer-1. TRHR-expressing cells, agonist activation read-out. Potency, µM (top dose mostly 46.1 µM), without a hit: at the highest dose activation, most hits filed as activators. 8% of 970 active; also: potency is read from the fitted curve at half-maximal effect; 0% is about no effect; nearly all actives have a fitted effect of over 75% in size
* = called active by the depositor; ? = inconclusive; / = no result shown. Unless noted, calls follow the shape of the dose curve; as a rule, active = well fitted curve in the direction sought with a large enough effect; inconclusive = small, poorly fitted or top-dose-only effect, or another doubt; inactive = no such curve, though single readings can be large; an effect the other way counts as inactive or inconclusive.

SMILES	GRP78 ERSR act	TRPML1 inh	TRPML1 agonist	TRHR enhancer-1	TRHR agonist-1	TRHR enhancer-2	TRHR agonist-2
CC(C)(C)OC(=O)n1c2ccsc2c2cnn(Cc3ccccc3F)c(=O)c21	/	/	/	-2	-3	/	/
O=C(O)Cc1cc(F)c(S(=O)(=O)N2CCN(S(=O)(=O)c3ccc4c(c3)OCCO4)CC2)cc1F	/	/	/	3	-3	/	/
COc1cccc(CN(C)C(=O)c2ccc(S(=O)(=O)Nc3ccccc3F)cc2)c1OC	-3%	1	-1	48*	0	-3	4%
C[N+](C)(C)CCOC(N)=O	-1%	5	2	4	29	3	4%
O=C(N/N=C/c1ccc(OCc2cnc(Cl)s2)cc1)c1ccncc1	3%	-7	2	50*	0	1	2%
CC1=NN(c2ccccc2)C(c2ccco2)C1 (configuration not stated)	1%	-12	1	/	/	/	/
Oc1oc(-c2cccc3ccccc23)nc1/C=N/c1nccs1	-4%	-9	18	12	34*	-6	?
COc1ccccc1CNC(=O)COC(=O)Cc1cccs1	-3%	-15	-1	43*	-1	-6	1%
COc1ccc(NC(=O)C2CC23CCN(Cc2cccc4ncccc24)CC3)cc1Cl (configuration not stated)	-5%	/	/	/	/	/	/
COc1ccc(C2(C(=O)NCC3Cc4cccc(-c5cccnc5)c4O3)CCCC2)cc1 (configuration not stated)	-6%	/	/	/	/	/	/
COc1cccc(OC)c1C(=O)Nc1cc2c(cc1N1CCOCC1)n(C)c(=O)n2C	-4%	-18	-1	8	0	/	/
CC(NS(C)(=O)=O)C(c1cccs1)N1CCN(c2ccccc2F)CC1 (configuration not stated)	-2%	1	0	/	/	/	/
COc1cccc(-c2ccnc(-n3ncc(C(=O)NCC4(N5CCCCC5)CCCC4)c3C)n2)c1	-5%	/	/	/	/	/	/
O=C(COc1ccc(Cl)cc1)NCc1nnc(SCC(=O)Nc2ccccc2F)o1	-1%	-23	1	44*	0	2	0%
O=C(Nc1ccccc1C(=O)Nc1ccccc1)c1ccccc1F	-6%	38	2	48*	0	?	1%
Cn1nccc1C(=O)Nc1sc2c(c1C(N)=O)CCCC2	7%	-3	3	2	32*	-1	3%
COc1cc(OC)c(OC)cc1CN1CCC(n2cc(C(=O)N3CCCCC3)nn2)CC1	-3%	/	/	/	/	/	/
CCC(=O)N[C@@H]1c2ccccc2C2(CCN(Cc3cnc(N(C)C)s3)CC2)[C@H]1OC	-1%	/	/	/	/	/	/
COc1cc(Cl)c(C)cc1NC(=O)c1cc2c(s1)-c1c(C)cccc1OC2	-5%	-13	1	-17	0	/	/
CCOC(=O)c1c(NC(=O)COC)sc(C(C)=O)c1C	-1%	3	-1	0	33*	13	-1%
COc1ccc(C2C(C(C)=O)=C(C)N=c3s/c(=C\c4ccco4)c(=O)n32)c(OC)c1 (configuration not stated)	-2%	12	2	4	0	/	/
Cc1c(Nc2nc(-c3cccc([N+](=O)[O-])c3)cs2)c(=O)n(-c2ccccc2)n1C	-1%	13	2	48*	0	-1	1%
O=C(CNC(=O)c1ccc(F)cc1)c1ccc(Cl)cc1	-2%	-9	1	43*	-1	-7	0%
COc1cc2c(cc1OC)CN(CC(=O)NC(=O)NCc1ccccc1)CC2	-2%	-4	-1	-1	0	/	/
COc1ccc(CN2CCC(n3cc(C(=O)N4CCCCC4)nn3)CC2)c(OC)c1	-2%	/	/	/	/	/	/
SMILES	GRP78 ERSR act	TRPML1 inh	TRPML1 agonist	TRHR enhancer-1	TRHR agonist-1	TRHR enhancer-2	TRHR agonist-2
O=C(O)c1ccc2c(c1)C(=O)N(CCc1ccccc1)C2=O	-2%	-2	0	7	0	/	/
Nc1nnc(-c2cc3c(ccc4ccccc43)oc2=O)s1	/	/	/	-1	41*	7	?
O=C(c1ccc(F)cc1)C1CCN(C(=O)Nc2ccccc2Cl)CC1	-1%	1	0	50*	0	-2	1%
CC(C)C(=O)Nc1nnc(NC(=S)Nc2ccccc2)s1	6%	-11	1	50*	0	-3	1%
N/C(Cc1nc2ccccc2s1)=N\O	5%	-26	0	-1	2	/	/
CCC1C(=O)NCCN1Cc1ccc2c(c1)CN(Cc1cc(OC)ccc1OC)CCO2 (configuration not stated)	-4%	/	/	/	/	/	/
CCOC(=O)c1cnc(-n2nc(C)cc2C)nc1Nc1ccc(OC)cc1	-1%	-8	0	42*	0	-3	?
CNc1c(NS(=O)(=O)c2ccc(Cl)s2)c(=O)oc2ccccc12	0%	52	-1	-7	1	/	/
O=C(NCCc1cccs1)c1ccc(Cl)c(Cl)c1	1%	5	3	3	0	/	/
CCOC(=O)Cc1csc(SCC(=O)NC2CCCC2)n1	-6%	-8	2	52*	0	-5	0%
COc1ccc(CNC(=O)c2cc(C3CC3)nc3c2cnn3C(C)C)cc1	0%	-9	3	43*	-1	-12	?
COC(=O)C1CCN(Cc2ccc3c(c2)CN(C(=O)c2ccnn2C)CCO3)CC1	-3%	/	/	/	/	/	/
Cc1cc2c(c(-c3nc4ccccc4s3)c1)OC(CNC(=O)CCc1cccnc1)C2 (configuration not stated)	-2%	/	/	/	/	/	/
CCc1ccc(NC(=O)N(Cc2cccnc2)Cc2ccco2)cc1	-4%	-27	3	43*	-1	?	16µM*
C=CCN(CC=C)Cc1c(C)[nH]c2c(C)c(C)ccc2c1=O	7%	1	0	45*	-1	-4	-1%
O=C1/C(=C/c2cccc(O)c2)SC(=S)N1CC1CCCO1 (configuration not stated)	6%	-7	1	1	1	/	/
Cc1cccc(-n2c(N)cc(=O)nc2SCC(=O)Nc2ccccc2)c1	3%	73	-2	45*	1	-5	?
COc1ccc(/C=N/NC(N)=S)cc1	-2%	-8	0	0	1	/	/
C#CCN(C)CC/C=C1\c2ccccc2CSc2ccccc21	-7%	24	3	-3	74*	-6	1%
CCN(CC)S(=O)(=O)c1ccc(C(=O)N(c2ccc(C)cc2)C2C=CS(=O)(=O)C2)cc1 (configuration not stated)	-2%	4	-1	42*	-1	-7	-1%
